# Assay results from PubChem BioAssay (Tox21).
# Values without a mark were called inactive. Results filed as inconclusive are left out. A call without a number means that no potency is given here. Activity calls are given as the source filed them. Unless noted, the call rests on the fitted dose curve.
# Assays:
# [1] = Nuclear factor erythroid 2-related factor 2/antioxidant responsive element (Nrf2/ARE) small molecule agonists: qHTS cell viability counter screen in human keratinocytes (AID 1919968; active means well fitted curve in the direction sought with a large enough effect in the repeat runs; an effect the other way counts as inactive or inconclusive; further: nearly all actives have a fitted effect of over 55% in size; further: potency means the concentration at half of the fitted maximal effect)
# Outline: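 KeratinoSens cells (HaCaT keratinocytes stably carrying an ARE-luciferase reporter) were seeded at 1,500 cells/well and rested 5 h at 37 C/5% CO2. They were then exposed to compounds in DMSO for 23 h. Viability was read by CellTiter-Fluor fluorescence after 1 h.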
# [2] = Nuclear factor erythroid 2-related factor 2/antioxidant responsive element (Nrf2/ARE) small molecule agonists: luciferase reporter gene qHTS assay in human keratinocytes (AID 1919969); further: nearly all actives have a fitted effect of over 35% in size; further: potency means the concentration at half of the fitted maximal effect
# [3] = target: Gonadotropin-releasing hormone receptor (Homo sapiens) (UniProt P30968); experiment: Human gonadotropin-releasing hormone receptor (GnRHR) small molecule agonists, calcium flux assay in GnRHR-HEK293 cells (AID 1920063); further: nearly all actives have a fitted effect of over 35% in size
# Outline: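 HEK293 cells stably expressing human GnRHR were plated 18 h at 37 °C, loaded with calcium dye 1 h at 37 °C, then given compound in agonist mode; fluorescence (Ex/Em 480/540) read kinetically for 3 min at 1 s intervals.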
# [4] = target: KiSS-1 receptor (Homo sapiens) (UniProt Q969F8); experiment: Human kisspeptin (KISS1R) small molecule agonists, calcium flux assay in KISS1R-HEK293 cells (AID 1920064; active means well fitted curve in the direction sought with a large enough effect in the repeat runs; an effect the other way counts as inactive or inconclusive)
# Outline: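 HEK293 cells stably expressing human KISS1R were plated 18 h at 37 °C, loaded with calcium dye for 1 h at 37 °C, then given compound by pin tool. Fluorescence (Ex/Em 480/540) was read kinetically for 3 min.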
# [5] = G protein-coupled receptor (GPCR) small molecule agonists, calcium flux assay: HEK293 wild type cell line counter screen (AID 1920065)
# Outline: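 Cells were plated and cultured 18 h at 37 C/5% CO2, then loaded with calcium dye for 1 h at 37 C. Compounds in DMSO were pin-transferred in agonist mode, and fluorescence (Ex/Em 480/540) was read kinetically for 3 min at 1 s intervals.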
# [6] = p53 small molecule agonists, cell-based qHTS assay with human liver microsomes (AID 1963577)
# Outline: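 p53RE-bla cells, 4,000/well, compound added after 5 h, with human liver microsomes 0.5 mg/mL and NADPH 0.5 mg/mL final; 16 h at 37 C, then LiveBLAzer 2 h RT, fluorescence.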
# [7] = p53 small molecule agonists, cell-based qHTS assay with rat liver microsomes (AID 1963578)
# Outline: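 p53RE-bla cells, 4,000/well, pre-incubated 5 h, then given compounds plus rat liver microsomes (0.5 mg/mL final) and NADPH (0.5 mg/mL final). Incubation 16 h at 37 C; beta-lactamase reporter read by LiveBLAzer fluorescence after 2 h at room temperature.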
# [8] = p53 small molecule agonists, cell-based qHTS assay with human liver microsomes: qHTS cell viability counter screen (AID 1963579); further: nearly all actives have a fitted effect of over 45% in size
# Outline: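 p53RE-bla cells, 4,000/well, dosed 5 hours after plating, with human liver microsomes (0.5 mg/mL final) plus NADPH (0.5 mg/mL final), 16 hours at 37 C. Viability read as CellTiter-Glo luminescence after 30 min at room temperature.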
# [9] = p53 small molecule agonists, cell-based qHTS assay with rat liver microsomes: qHTS cell viability counter screen (AID 1963580); further: nearly all actives have a fitted effect of over 45% in size
# Outline: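 Viability is assessed in parallel with the p53 reporter read: HCT-116 p53RE-bla cells receive compounds plus rat microsomes and NADPH (0.5 mg/mL final apiece), incubate 16 h at 37 C, and then CellTiter-Glo luminescence is recorded.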
# [10] = p53 small molecule agonists, cell-based qHTS assay: qHTS cell viability counter screen (AID 1963581); further: nearly all actives have a fitted effect of over 45% in size
# Outline: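 p53RE-bla HCT-116 cells were exposed to compounds for 16 h at 37 C; after the beta-lactamase FRET read in the same wells, CellTiter-Glo was added and luminescence (intracellular ATP) read after 30 min at room temperature.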
# [11] = p53 small molecule agonists, cell-based qHTS assay (AID 1963582; active means well fitted activation curve with a large enough effect in the signal ratio in the repeat runs, not every such curve was filed as active; the % refers to the signal ratio)
# Outline: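 p53RE-bla beta-lactamase reporter cells rested 5 h at 37 C/5% CO2, then received compounds in DMSO by pin transfer and were incubated 16 h at 37 C. LiveBLAzer B/G FRET substrate was loaded for 2 h at room temperature before fluorescence reading.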
# [12] = target: 5-hydroxytryptamine receptor 2A (Homo sapiens) (UniProt P28223); experiment: 5-hydroxytryptamine receptor 2A (HTR2A) small molecule agonists, cell-based qHTS assay (AID 1963587); further: nearly all actives have a fitted effect of over 30% in size
# Outline: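 CHO cells stably expressing human HTR2A, plated 18 h, loaded with calcium dye 1 h at 37 C. Agonist mode: compounds added and intracellular calcium fluorescence recorded kinetically for 2 min at 1 sec intervals.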
# [13] = target: Muscarinic acetylcholine receptor M1 (Homo sapiens) (UniProt P11229); experiment: Cholinergic receptor muscarinic 1 (CHRM1) small molecule antagonists, cell-based qHTS assay (AID 1963588); further: nearly all actives have a fitted effect of over 40% in size
# Outline: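 CHRM1-CHO calcium-flux assay, antagonist mode. Cells were seeded 18 h, dye-loaded 1 h at 37 C and given compound for 5 min at RT, then acetylcholine was added at 50nM. FDSS fluorescence was read 3 min; 15 concentrations, three runs.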
# [14] = target: Muscarinic acetylcholine receptor M1 (Homo sapiens) (UniProt P11229); experiment: Cholinergic receptor muscarinic 1 (CHRM1) small molecule agonists, cell-based qHTS assay (AID 1963589); further: nearly all actives have a fitted effect of over 35% in size
# Outline: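 CHO cells stably expressing human CHRM1, seeded 18 h at 37 C/5% CO2, dye-loaded 1 h at 37 C, then given compound in agonist mode; intracellular calcium fluorescence read kinetically at 1 s intervals. Fifteen concentrations, three independent runs.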
# [15] = cAMP Responsive Elements (CRE) small molecule antagonists, cell-based qHTS assay (AID 1963591; active means well fitted inhibition curve with a large enough effect in the signal ratio in the repeat runs, not every such curve was filed as active; the % refers to the signal ratio)
# Outline: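 CRE-bla HEK293T cells were plated 18 h at 37 °C/5% CO2, pinned with compound in DMSO, then stimulated with NKH477 at 0.25 uM final for 3 h. LiveBLAzer B/G FRET substrate was added and plates incubated 2 h at room temperature.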
# [16] = target: Beta-2 adrenergic receptor (Homo sapiens) (UniProt P07550); experiment: Adrenergic beta2 receptor (ADRB2) small molecule antagonists, cell-based qHTS assay (AID 1963592); further: series mostly up to about 92 µM; nearly all actives have a fitted effect of over 50% in size
# Outline: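 Cells (CHO, stable ADRB2 overexpression) incubated 18-20hr at 37C; compounds added from DMSO; agonist mix (1nM isoproterenol, 100uM IBMX, 25uM Ro-20-1724) added; 0.5hr RT; d2-cAMP and anti-cAMP-cryptate added; 1hr RT; 665/615 nm read.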
# [17] = target: D(2) dopamine receptor (Homo sapiens) (UniProt P14416); experiment: Dopamine D2 receptor (DRD2) small molecule agonists, cell-based qHTS assay (AID 1963594); further: nearly all actives have a fitted effect of over 35% in size
# Outline: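 HEK293 cells stably expressing human DRD2, pre-treated with PDE inhibitor Ro20-1724 (0.1 mM final) and compound 10 min at room temperature, then stimulated with NKH477 (200nM […]) for 30 min. cAMP read by HTRF (665/620 nm).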
# [18] = target: D(2) dopamine receptor (Homo sapiens) (UniProt P14416); experiment: Dopamine D2 receptor (DRD2) small molecule antagonists, cell-based qHTS assay (AID 1963595; active means well fitted inhibition curve with a large enough effect in the signal ratio in the repeat runs, with a control signal flat; the % refers to the signal ratio)
# Outline: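 In this cell-based antagonist screen, compounds act for 10 min at room temperature before a 30 min challenge with 12 nM quinpirole and 200 nM NKH477. cAMP is quantified by HTRF competition in DRD2-HEK293 cells containing 0.1 mM Ro20-1724.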
# [19] = cAMP Responsive Elements (CRE) small molecule agonists, cell-based qHTS assay (AID 1963590)
# Outline: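 CRE-bla HEK 293T cells in DMEM with 10% dialyzed FBS, NEAA, pyruvate and 25 mM HEPES were plated 18 h at 37 C/5% CO2, then exposed to compounds in DMSO for 3 h before LiveBLAzer B/G FRET substrate addition.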
# [20] = target: Beta-2 adrenergic receptor (Homo sapiens) (UniProt P07550); experiment: Adrenergic beta2 receptor (ADRB2) small molecule agonists, cell-based qHTS assay (AID 1963593);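 further: CHO cells stably overexpressing human ADRB2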
# Outline: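 CHO cells stably over-expressing ADRB2 were plated overnight at 37C, then dosed with compounds plus a stimulation mix containing 100uM IBMX and 25uM Ro-20-1724 for 0.5hr at room temperature. cAMP was measured by HTRF competition, 1hr.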
# Chain of D(2) dopamine receptor (Homo sapiens) (P14416 whole entry, looked up): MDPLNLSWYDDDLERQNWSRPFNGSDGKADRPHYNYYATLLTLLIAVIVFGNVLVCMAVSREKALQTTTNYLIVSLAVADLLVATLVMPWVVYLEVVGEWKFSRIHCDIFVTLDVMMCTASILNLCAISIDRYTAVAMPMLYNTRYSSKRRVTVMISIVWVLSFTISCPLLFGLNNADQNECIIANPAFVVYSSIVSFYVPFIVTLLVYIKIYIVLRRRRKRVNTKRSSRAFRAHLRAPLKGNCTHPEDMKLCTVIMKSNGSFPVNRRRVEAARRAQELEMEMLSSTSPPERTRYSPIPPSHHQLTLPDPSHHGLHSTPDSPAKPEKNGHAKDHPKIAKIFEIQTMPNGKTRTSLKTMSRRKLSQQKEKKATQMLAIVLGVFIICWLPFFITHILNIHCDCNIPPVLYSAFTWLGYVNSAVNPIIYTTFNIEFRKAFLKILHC
# Chain of KiSS-1 receptor (Homo sapiens) (Q969F8 whole entry, looked up): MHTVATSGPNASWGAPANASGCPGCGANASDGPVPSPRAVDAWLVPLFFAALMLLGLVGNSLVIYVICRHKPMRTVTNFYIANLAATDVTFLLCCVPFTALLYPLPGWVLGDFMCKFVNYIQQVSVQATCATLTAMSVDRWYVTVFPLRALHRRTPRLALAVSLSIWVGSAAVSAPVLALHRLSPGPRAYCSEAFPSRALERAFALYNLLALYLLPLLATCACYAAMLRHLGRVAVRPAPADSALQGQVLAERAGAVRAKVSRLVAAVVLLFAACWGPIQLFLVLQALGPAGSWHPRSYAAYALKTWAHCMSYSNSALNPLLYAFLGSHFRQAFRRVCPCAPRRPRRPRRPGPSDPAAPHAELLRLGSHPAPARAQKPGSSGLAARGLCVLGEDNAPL
# Chain of Muscarinic acetylcholine receptor M1 (Homo sapiens) (P11229 whole entry, looked up): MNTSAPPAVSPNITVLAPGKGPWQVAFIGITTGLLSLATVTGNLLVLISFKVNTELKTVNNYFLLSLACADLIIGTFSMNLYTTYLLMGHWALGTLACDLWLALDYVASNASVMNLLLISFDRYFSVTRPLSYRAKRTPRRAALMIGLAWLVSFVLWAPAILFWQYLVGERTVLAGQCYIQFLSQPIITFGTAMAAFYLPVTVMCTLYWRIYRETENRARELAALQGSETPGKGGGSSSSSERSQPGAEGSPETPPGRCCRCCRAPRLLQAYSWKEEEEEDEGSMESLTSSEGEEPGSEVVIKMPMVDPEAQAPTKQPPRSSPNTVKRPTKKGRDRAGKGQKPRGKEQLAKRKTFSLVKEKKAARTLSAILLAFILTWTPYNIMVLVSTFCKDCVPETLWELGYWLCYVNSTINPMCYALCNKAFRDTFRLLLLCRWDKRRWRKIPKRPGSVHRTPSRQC
# Chain of 5-hydroxytryptamine receptor 2A (Homo sapiens) (P28223 whole entry, looked up): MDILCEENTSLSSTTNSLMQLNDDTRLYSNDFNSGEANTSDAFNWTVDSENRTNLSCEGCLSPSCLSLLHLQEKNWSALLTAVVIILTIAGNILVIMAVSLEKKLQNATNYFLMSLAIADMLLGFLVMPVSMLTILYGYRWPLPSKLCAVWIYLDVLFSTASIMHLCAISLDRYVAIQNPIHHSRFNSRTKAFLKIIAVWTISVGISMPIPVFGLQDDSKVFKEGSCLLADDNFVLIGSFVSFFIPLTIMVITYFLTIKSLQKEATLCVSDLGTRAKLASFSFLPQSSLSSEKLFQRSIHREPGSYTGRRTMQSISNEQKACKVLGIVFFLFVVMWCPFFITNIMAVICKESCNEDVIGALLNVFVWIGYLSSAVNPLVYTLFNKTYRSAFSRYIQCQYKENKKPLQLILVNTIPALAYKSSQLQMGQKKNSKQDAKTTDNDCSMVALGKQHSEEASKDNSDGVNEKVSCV
# Chain of Beta-2 adrenergic receptor (Homo sapiens) (P07550 whole entry, looked up): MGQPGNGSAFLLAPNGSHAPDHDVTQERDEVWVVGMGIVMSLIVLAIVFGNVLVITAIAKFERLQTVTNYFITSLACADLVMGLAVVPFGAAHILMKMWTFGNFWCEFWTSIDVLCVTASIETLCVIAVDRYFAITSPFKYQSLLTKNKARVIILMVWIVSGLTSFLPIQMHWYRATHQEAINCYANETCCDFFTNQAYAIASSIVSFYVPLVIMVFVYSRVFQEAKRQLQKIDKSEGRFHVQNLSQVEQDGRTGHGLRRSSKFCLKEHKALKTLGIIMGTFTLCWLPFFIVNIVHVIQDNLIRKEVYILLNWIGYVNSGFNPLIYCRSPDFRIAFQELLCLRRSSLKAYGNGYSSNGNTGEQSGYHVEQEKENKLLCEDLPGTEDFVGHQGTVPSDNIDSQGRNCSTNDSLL
# Chain of Gonadotropin-releasing hormone receptor (Homo sapiens) (P30968 whole entry, looked up): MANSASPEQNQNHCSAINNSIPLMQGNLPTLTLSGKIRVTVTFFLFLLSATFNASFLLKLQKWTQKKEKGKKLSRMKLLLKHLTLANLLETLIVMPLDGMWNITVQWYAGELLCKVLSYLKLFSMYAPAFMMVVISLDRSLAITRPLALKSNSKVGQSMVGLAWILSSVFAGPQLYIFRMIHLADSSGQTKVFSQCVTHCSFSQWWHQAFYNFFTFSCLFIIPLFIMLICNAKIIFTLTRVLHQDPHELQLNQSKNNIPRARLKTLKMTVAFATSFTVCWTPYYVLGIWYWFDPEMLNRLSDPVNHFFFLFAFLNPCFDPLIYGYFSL
SMILES,Potency [1],Potency [2],Potency [3],outcome [4],outcome [5],Potency [6],Potency [7],Potency [8],Potency [9],Potency [10],Potency [11],Potency [12],Potency [13],Potency [14],Potency [15],Potency [16],Potency [17],Potency [18],Potency [19],Potency [20]
O=[N+]([O-])c1cc(Cl)c(Cl)c(Cl)c1Cl,inactive,48.4 µM (active),inactive,inactive,inactive,inactive,inactive,inactive,inactive,inactive,inactive,inactive,inactive,inactive,inactive,inactive,inactive,inactive,–,–
O=C1c2ccccc2C(=O)N1CO,inactive,inactive,inactive,inactive,inactive,inactive,inactive,inactive,inactive,inactive,inactive,inactive,inactive,inactive,inactive,inactive,inactive,inactive,inactive,–
CC(C)(C)c1nnc(NS(=O)(=O)c2ccccc2)s1,inactive,inactive,inactive,inactive,inactive,inactive,inactive,inactive,inactive,inactive,inactive,inactive,inactive,inactive,inactive,inactive,–,inactive,inactive,–
CC(=O)Nc1ccc(OCC(O)CNC(C)C)cc1 (configuration not stated),inactive,inactive,inactive,inactive,inactive,inactive,inactive,inactive,inactive,inactive,inactive,inactive,inactive,inactive,inactive,–,inactive,inactive,inactive,–
O=C(O)CCC(=O)c1ccc(-c2ccccc2)cc1,inactive,inactive,inactive,inactive,inactive,inactive,inactive,inactive,inactive,inactive,inactive,inactive,inactive,inactive,–,inactive,inactive,inactive,–,–
C=C(C)c1ccccc1,inactive,inactive,inactive,inactive,inactive,inactive,inactive,inactive,inactive,inactive,inactive,inactive,inactive,inactive,inactive,inactive,inactive,inactive,inactive,–
O=[N+]([O-])c1cccc(S(=O)(=O)NCCNS(=O)(=O)c2cccc([N+](=O)[O-])c2)c1,inactive,inactive,inactive,inactive,inactive,inactive,inactive,inactive,inactive,inactive,inactive,inactive,inactive,inactive,inactive,inactive,inactive,–,–,inactive
CCOC(=O)c1cnc2c(cnn2CC)c1NN=C(C)C,inactive,inactive,inactive,inactive,inactive,inactive,inactive,inactive,inactive,inactive,inactive,inactive,inactive,inactive,–,–,inactive,inactive,inactive,–
CC(C)CCCCCCOC(=O)CCCCC(=O)OCCCCCCC(C)C,inactive,inactive,inactive,inactive,inactive,inactive,inactive,inactive,inactive,inactive,inactive,inactive,inactive,inactive,–,inactive,–,inactive,inactive,inactive
COC(=O)CCCCCCCCC(=O)OC,inactive,inactive,inactive,inactive,inactive,inactive,inactive,inactive,inactive,inactive,inactive,inactive,inactive,inactive,inactive,inactive,–,inactive,–,inactive
CC1CCc2c(N3CCC(O)CC3)c(F)cc3c(=O)c(C(=O)O)cn1c23 (configuration not stated),inactive,inactive,inactive,inactive,inactive,inactive,inactive,inactive,inactive,inactive,inactive,inactive,inactive,inactive,–,inactive,inactive,–,–,–
Cc1nnc(C(=O)NC(C)(C)c2nc(C(=O)NCc3ccc(F)cc3)c(O)c(=O)n2C)o1,inactive,inactive,inactive,inactive,inactive,inactive,inactive,inactive,inactive,inactive,inactive,inactive,inactive,inactive,inactive,inactive,–,inactive,–,inactive
FC(F)(F)c1ccc(Cl)cc1Cl,inactive,inactive,inactive,inactive,inactive,inactive,inactive,inactive,inactive,inactive,inactive,inactive,inactive,inactive,–,–,inactive,inactive,inactive,inactive
CCCCCCCCCCCCCCCC[N+](C)(C)CCN(Cc1ccc(OC)cc1)c1ncccn1,26.6 µM (active),inactive,inactive,inactive,inactive,inactive,inactive,inactive,inactive,inactive,inactive,inactive,inactive,inactive,–,inactive,inactive,–,–,–
O=C(NCC1CN(c2ccc(N3CCOCC3=O)cc2)C(=O)O1)c1ccc(Cl)s1 (configuration not stated),inactive,inactive,inactive,inactive,inactive,inactive,inactive,inactive,inactive,inactive,inactive,inactive,inactive,inactive,inactive,inactive,inactive,inactive,–,inactive
